Reference: the antibiotic and cytotoxicity screens of Wong et al. (2023)
Hit rate of the full screen: of about 39,000 compounds, about 3,300 (8.5%) were called active. The sample as a whole holds a higher share of actives than the screen did.

System: HepG2
Experiment: cytotoxicity call (relative viability < 0.9)
Conditions: 10 µM

**Q.** With `Cn1cc(N2C[C@@H]3CNC[C@@H]3C2=O)cn1` as the compound, how does the cytotoxicity call read?
**A.** inactive

**Q.** Which cytotoxicity call does the source give for `CN1CCOC[C@]2(CCCNC2)C1` here?
**A.** inactive

**Q.** How did the cytotoxicity call turn out when `Cn1cc(CN2C[C@H]3CNC[C@H]3C2)cn1` was run?
**A.** inactive

**Q.** Which cytotoxicity call does the source give for `CC1=NCCN=C(C)C1N1CCOCC1` here?
**A.** inactive

**Q.** Which cytotoxicity call does the source give for `CC1CCC2C(C)C(=O)OC3OC4(C)CCC1C32OO4` (centres undefined) here?
**A.** inactive

**Q.** For `COC(N)=O`, which cytotoxicity call is on record?
**A.** inactive

**Q.** With `COc1ccc2c(c1)[nH]c1c(C)nccc12` as the compound, how does the cytotoxicity call read?
**A.** active

**Q.** With `[N-]=[N+]=NCc1ccccc1C[C@@]1(C(=O)NCCN2CCOCC2)N=C(c2ccc(OCCCO)cc2)O[C@@H]1c1ccccc1N=[N+]=[N-]` as the compound, how does the cytotoxicity call read?
**A.** active

**Q.** `CCCNC(=O)C1=NO[C@]2(CCNC2)C1` was tested. Which cytotoxicity call did it give?
**A.** inactive

**Q.** With `N[C@@H](c1ccccc1)[C@@H](N)c1ccccc1` as the compound, how does the cytotoxicity call read?
**A.** inactive

**Q.** Which cytotoxicity call does the source give for `C[C@@H](CN)CC(=O)O` here?
**A.** inactive

**Q.** For `CCC1CN2CCc3cc(OC)c(OC)cc3C2CC1CC1NCCc2cc(OC)c(OC)cc21.Cl.Cl` (centres undefined), which cytotoxicity call is on record?
**A.** active

**Q.** With `CCN1C[C@]2(COC)CC[C@H](O)[C@@]34[C@@H]2[C@@H](OC)[C@@H]([C@@H]13)[C@@]1(OC(C)=O)C[C@H](OC)[C@H]2C[C@H]4[C@@H]1[C@@H]2OC(C)=O` as the compound, how does the cytotoxicity call read?
**A.** inactive

**Q.** For `COc1ccc2c(c1OC)C(=O)OC2C1c2cc3c(cc2CCN1C)OCO3` (centres undefined), which cytotoxicity call is on record?
**A.** inactive

**Q.** For `O=C(O)[C@H]1[C@H](C(=O)O)[C@H]2CC[C@@H]1O2`, which cytotoxicity call is on record?
**A.** inactive

**Q.** For `O=C1NC(=O)C(=C[C@@H]2CC=CCC2)C(=O)N1`, which cytotoxicity call is on record?
**A.** inactive

**Q.** With `O=C(C1CCCC1)N1C[C@@H]2CCNC[C@@H]21` as the compound, how does the cytotoxicity call read?
**A.** inactive

**Q.** With `C=CCc1ccc(OC)cc1` as the compound, how does the cytotoxicity call read?
**A.** active

**Q.** How did the cytotoxicity call turn out when `C[C@@H](N)Cc1ccc(O)cc1` was run?
**A.** inactive

**Q.** Which cytotoxicity call does the source give for `O=C1CO[C@H]2CNC[C@@H]2N1CC1CCCC1` here?
**A.** inactive

**Q.** Which cytotoxicity call does the source give for `O[C@H]1C2CN3CCN(C2)CC1(c1ccccc1)C3` here?
**A.** inactive

**Q.** With `C=CCOC(=O)[C@@H]1[C@H](C(=O)OC)N(C)[C@@H](c2ccccc2)[C@]12C(=O)Nc1ccc(I)cc12` as the compound, how does the cytotoxicity call read?
**A.** inactive

**Q.** For `COc1ccc(OC(=O)N(C)C[C@H]2OCc3ccccc3-c3c(n(C)c4ccccc34)C(=O)N([C@H](C)CO)C[C@@H]2C)cc1`, which cytotoxicity call is on record?
**A.** inactive

**Q.** With `CC(=O)OC1CC2C(C)(C)C(=O)C=CC2(C)C2CCC3(C)C(=CC(=O)OC3c3ccoc3)C12C` (centres undefined) as the compound, how does the cytotoxicity call read?
**A.** active

**Q.** How did the cytotoxicity call turn out when `CCC1CN2CCC1CC2C(O)c1ccnc2ccc(OC)cc12` (centres undefined) was run?
**A.** active

**Q.** `CC(=O)Nc1cc([As](=O)(O)O)ccc1O` was tested. Which cytotoxicity call did it give?
**A.** inactive

**Q.** For `NCCc1cccs1`, which cytotoxicity call is on record?
**A.** inactive

**Q.** With `O=C(NCc1ccccc1)[C@H]1C[C@H]2CNC[C@H]1O2` as the compound, how does the cytotoxicity call read?
**A.** inactive

**Q.** For `C[C@@H]1CC[C@@]2(OC1)O[C@H]1[C@@H](O)[C@H]3[C@H]4CC[C@H]5C[C@H](O[C@@H]6O[C@H](CO)[C@H](O[C@@H]7O[C@H](CO)[C@@H](O)[C@H](O[C@@H]8OC[C@@H](O)[C@H](O)[C@H]8O)[C@H]7O[C@@H]7O[C@H](CO)[C@H](O)[C@H](O[C@@H]8O[C@H](CO)[C@@H](O)[C@H](O)[C@H]8O)[C@H]7O)[C@H](O)[C@H]6O)[C@H](O)C[C@]5(C)[C@@H]4CC[C@]3(C)[C@H]1[C@@H]2C`, which cytotoxicity call is on record?
**A.** inactive

**Q.** `CN1C[C@H]2CON[C@@H]2C1` was tested. Which cytotoxicity call did it give?
**A.** inactive

**Q.** `Cl.Clc1ccc(C(OCCN2CCCCC2)c2ccccc2)cc1` (centres undefined) was tested. Which cytotoxicity call did it give?
**A.** active

**Q.** How did the cytotoxicity call turn out when `CN1C[C@H]2CN(Cc3nccn3C)C[C@H]2C1=O` was run?
**A.** inactive

**Q.** With `Cc1cnc[nH]1` as the compound, how does the cytotoxicity call read?
**A.** inactive

**Q.** How did the cytotoxicity call turn out when `CC(C)=CCCC1(C)C=Cc2c(O)c3c(c(CC=C(C)C)c2O1)OC12C(=CC4CC1C(C)(C)OC2(CC=C(C)C(=O)O)C4O)C3=O` (centres undefined) was run?
**A.** inactive

**Q.** For `COC(=O)[C@@]1(Cc2ccccc2N=[N+]=[N-])N=C(c2ccc(OCCCO)cc2)O[C@H]1c1ccccc1CN=[N+]=[N-]`, which cytotoxicity call is on record?
**A.** inactive

**Q.** How did the cytotoxicity call turn out when `N[C@H]1CCN(c2cccnc2)C1` was run?
**A.** inactive

**Q.** Which cytotoxicity call does the source give for `O=C1NC(=S)NC(=O)C1c1ccccc1` here?
**A.** inactive

**Q.** For `O=C1C2CCN(CC2)C1(CO)CO`, which cytotoxicity call is on record?
**A.** inactive

**Q.** `CCC(C)C1OC2(C=CC1C)CC1CC(CC=C(C)C(OC3CC(OC)C(OC4CC(OC)C(O)C(C)O4)C(C)O3)C(C)C=CC=C3COC4C(O)C(C)=CC(C(=O)O1)C34O)O2` (centres undefined) [ABAMECTIN (avermectin B1a shown) ] was tested. Which cytotoxicity call did it give?
**A.** active

**Q.** For `CN1C[C@@H]2CNC[C@@H]2C1=O`, which cytotoxicity call is on record?
**A.** inactive

**Q.** Which cytotoxicity call does the source give for `CCS(=O)(=O)N1C[C@@H]2CCN[C@@H]2C1` here?
**A.** inactive

**Q.** `O=C1NC(=O)C(C2(O)C(=O)c3ccccc3C2=O)C(=O)N1` was tested. Which cytotoxicity call did it give?
**A.** inactive

**Q.** With `O.O=P1(N(CCCl)CCCl)NCCCO1` (centres undefined) as the compound, how does the cytotoxicity call read?
**A.** inactive

**Q.** Which cytotoxicity call does the source give for `COC(=O)[C@]1(Cc2ccccc2N=[N+]=[N-])N=C(c2ccc(OCCCO)cc2)O[C@@H]1c1ccccc1N=[N+]=[N-]` here?
**A.** active

**Q.** Which cytotoxicity call does the source give for `COc1ccc(Cc2nccc3cc(OC)c(OC)cc23)cc1OC.Cl` here?
**A.** active

**Q.** How did the cytotoxicity call turn out when `CN1[C@@H]2CC[C@H]1C[C@H](O)C2` was run?
**A.** inactive

**Q.** Which cytotoxicity call does the source give for `C=CCN1CCC23c4c5ccc(O)c4OC2C(=O)CCC3(O)C1C5.Cl` (centres undefined) here?
**A.** inactive

**Q.** `Cl.NCC(CC(=O)O)c1ccc(Cl)cc1` (racemic) was tested. Which cytotoxicity call did it give?
**A.** inactive

**Q.** How did the cytotoxicity call turn out when `C[C@]12CC[C@@H]3c4ccc(OC(=O)N(CCCl)CCCl)cc4CC[C@H]3[C@@H]1CC[C@@H]2OP(=O)(O)O` was run?
**A.** inactive

**Q.** How did the cytotoxicity call turn out when `CC12CCC(=O)C=C1CCC1C2CCC2(C)C(O)CCC12` (centres undefined) was run?
**A.** inactive

**Q.** How did the cytotoxicity call turn out when `CCC(=O)OC1CCC2C3CCC4=CC(=O)CCC4(C)C3CCC12C` (centres undefined) was run?
**A.** inactive

**Q.** How did the cytotoxicity call turn out when `O=[N+]([O-])c1ccc([As](=O)(O)O)cc1` [listing 1 of 2 here] was run?
**A.** inactive

**Q.** For `O=[N+]([O-])c1ccc([As](=O)(O)O)cc1` [listing 2 of 2 here], which cytotoxicity call is on record?
**A.** active

**Q.** `CC(C)c1cc2c(c(O)c1O)C1(C(=O)O)CCCC(C)(C)C1CC2` (centres undefined) was tested. Which cytotoxicity call did it give?
**A.** inactive

**Q.** How did the cytotoxicity call turn out when `CC(C)=CCC[C@]1(C)C=Cc2c(O)c3c(c(CC=C(C)C)c2O1)O[C@]12[C@H](C[C@@H]4C[C@H]1C(C)(C)O[C@]2(C/C=C(/C)C(=O)O)[C@@H]4O)C3=O` was run?
**A.** inactive

**Q.** For `C[C@@H]1O[C@@H](OC(=O)Cc2ccccc2)[C@H](O)[C@H](O)[C@H]1O`, which cytotoxicity call is on record?
**A.** inactive

**Q.** With `COCCCNC(=O)[C@@]1(Cc2ccccc2CN=[N+]=[N-])N=C(c2ccc(OCCCO)cc2)O[C@H]1c1ccccc1N=[N+]=[N-]` as the compound, how does the cytotoxicity call read?
**A.** inactive

**Q.** `O=c1[nH]c2cc(N3CCNCC3)ccc2o1` was tested. Which cytotoxicity call did it give?
**A.** active

**Q.** For `COc1ccc([C@@H](CN)C(C)C)cc1OC`, which cytotoxicity call is on record?
**A.** inactive

**Q.** With `N[C@@H](Cc1ccccc1)c1ccc2c(c1)OCCO2` as the compound, how does the cytotoxicity call read?
**A.** inactive

**Q.** With `Oc1cc(Cl)ccc1Oc1ccc(Cl)cc1Cl` [listing 1 of 2 here] as the compound, how does the cytotoxicity call read?
**A.** active

**Q.** With `N#CCCN.O=C(O)C=CC(=O)O` as the compound, how does the cytotoxicity call read?
**A.** inactive

**Q.** `Oc1cc(Cl)ccc1Oc1ccc(Cl)cc1Cl` [listing 2 of 2 here] was tested. Which cytotoxicity call did it give?
**A.** inactive

**Q.** Which cytotoxicity call does the source give for `N=C(N)/N=C(\N)Nc1ccc(Cl)cc1` here?
**A.** inactive
